High-throughput results (PubChem BioAssay)
ELG1 genotox = qHTS screen for small molecules that induce genotoxicity in human embryonic kidney (HEK293T) cells expressing luciferase-tagged ELG1; 1.3% of 330,000 active; Potency, µM (titrated, usually from 46 µM), for the others: at the top dose activity change, positive = activation, hits mostly activators; HEK293T ELG1-luciferase reporter, luminescence, 16 h; AID 504466, 2011; also: % of control where 0% means no effect; nearly all actives have a fitted effect of over 60% in size
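HEK293T cells expressing luciferase-tagged ELG1 were treated with compound or DMSO for 16 hr at 37°C. Luciferase activity was then read after 30 min with ONE-Glo at room temperature; rising signal flags genetic stress.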
NPC1 prom act = qHTS Assay for NPC1 Promoter Activators | Huh7 NPC1 promoter luciferase reporter, 24 h | Potency, µM (highest dose often 9.22 µM), for the others: at the top dose activation, hits mostly activators | 2.4% of 320,000 active; also: % of control where 0% means no effect; nearly all actives have a fitted effect of over 60% in size
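Huh7 reporter cells (NPC1 promoter driving luciferase) are dosed with compound for 24 h at 37 °C, 5% CO2; luciferase detection reagent is then added and luminescence measured after 10 min at ambient temperature.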
ELG1 repair inh = qHTS screen for small molecules that inhibit ELG1-dependent DNA repair in human embryonic kidney (HEK293T) cells expressing luciferase-tagged ELG1; HEK293T ELG1-luciferase reporter, luminescence, 16 h; DNA damage induced by 5-fluorouridine; Potency, µM (doses to about 46.1 µM), without a hit: at the highest dose activity change, negative = inhibition, usual class: inhibitors; 2.3% of 330,000 active; also: % is scaled to controls: 0 for no effect and ±100 for the full control effect; nearly all actives have a fitted effect of over 55% in size
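5-Fluorouridine DNA damage + compound/DMSO, 2,000 cells/well, 16 h, 37 °C/5% CO2. ONE-Glo, 30 min RT, luminescence. Readout = decrease in reporter signal.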
SMN2 splice up = qHTS Assay for Enhancers of SMN2 Splice Variant Expression. HEK293 SMN2-luciferase splicing reporter, luminescence, 30-36 h. Potency, µM (highest dose often 46.1 µM), for inactives: at the top dose activity change, positive = activation, actives largely listed as activators. 2.8% of 210,000 active. AID 1458, 2008; also: % of control where 0% means no effect; nearly all actives have a fitted effect of over 55% in size
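HEK293 cells carry an SMN2 minigene-luciferase reporter in which exon 7 inclusion puts luciferase in frame. Cells were seeded at 2000 cells/well, attached for 10-12 hours, then exposed to compounds for 30-36 hours at 37C before ONE-Glo luminescence.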
FLuc modulator = qHTS profiling assay for firefly luciferase inhibitor/activator using purifed enzyme and Km concentrations of substrates (counterscreen for miR-21 project); Luciferin 4-monooxygenase (Photinus pyralis), P08659; purified FLuc, Km substrates, luminescence inhibition; Potency, µM (series often up to 57.5 µM), inactives show at the top dose activity change, negative = inhibition, actives largely listed as inhibitors; 6.9% of 360,000 active; AID 588342, 2011;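 also: plate controls were vehicle for no effect and reference inhibitor for full effect; nearly all actives have a fitted effect of over 55% in size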
Target sequence (P08659 whole entry, looked up): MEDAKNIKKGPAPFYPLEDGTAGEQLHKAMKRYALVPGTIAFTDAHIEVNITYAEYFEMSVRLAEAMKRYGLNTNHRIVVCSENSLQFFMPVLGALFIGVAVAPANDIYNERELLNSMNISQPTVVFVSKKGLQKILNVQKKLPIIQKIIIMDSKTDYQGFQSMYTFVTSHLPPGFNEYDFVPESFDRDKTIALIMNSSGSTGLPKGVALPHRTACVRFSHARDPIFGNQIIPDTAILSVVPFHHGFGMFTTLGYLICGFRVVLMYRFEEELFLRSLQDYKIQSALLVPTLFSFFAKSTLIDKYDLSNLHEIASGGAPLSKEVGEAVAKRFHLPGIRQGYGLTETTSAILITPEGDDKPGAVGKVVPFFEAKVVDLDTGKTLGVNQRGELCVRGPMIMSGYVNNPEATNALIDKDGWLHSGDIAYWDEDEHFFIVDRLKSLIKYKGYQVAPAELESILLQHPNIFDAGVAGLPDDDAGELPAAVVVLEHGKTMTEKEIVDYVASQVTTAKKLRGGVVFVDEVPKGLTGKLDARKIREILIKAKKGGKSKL
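Purified P. pyralis luciferase, 10 nM final, with Km-level 10 uM D-luciferin and 10 uM ATP in 50 mM Tris acetate pH 7.5, 10 mM Mg acetate, 0.01% Tween-20, 0.05% BSA; 6-point qHTS titration about 60 µM downward; luminescence read.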
Rab9 prom act = qHTS Assay for Rab9 Promoter Activators | Potency, µM (series often up to 9.22 µM), without a hit: at the highest dose activation, negative = inhibition, most hits filed as activators | 2.8% of 320,000 active | Huh7 Rab9 promoter-luciferase reporter, luminescence, 24 h; also: % of control where 0% means no effect; nearly all actives have a fitted effect of over 60% in size
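Quantitative HTS format; Huh7 Rab9-luciferase reporter cells (1500/well) receive compound 2 h post-plating, incubate 24 h at 37 °C, then get luciferase reagent for 10 min before luminescence reading.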
* = called active by the depositor; ? = inconclusive; . = no result shown. Only some compounds are listed: those with a hit (about 9.2% of all), similar ones and a draw of the others. Calls follow the shape of the dose curve; as a rule, active = well fitted curve in the direction sought with a large enough effect; inconclusive = small, poorly fitted or top-dose-only effect, or another doubt; inactive = no such curve, though single readings can be large; an effect the other way counts as inactive or inconclusive. Potency is read from the fitted curve at half-maximal effect.

SMILES | ELG1 genotox | NPC1 prom act | ELG1 repair inh | SMN2 splice up | FLuc modulator | Rab9 prom act
CCc1cccc(NC(=O)CSc2ncc3c(n2)-c2ccccc2N(Cc2ccccc2C)S3(=O)=O)c1 | . | . | . | . | 6% | .
COC(=O)c1[nH]c2cc(C)ccc2c1NC(=O)CN1CCCc2ccccc21 | 5% | ? | ? | 10% | 24µM* | ?
CN1CCN(C(=O)CN(C)S(=O)(=O)c2ccc(F)cc2)CC1 | 2% | 0% | 17% | . | 1% | 0%
C/C(=N\NC(=O)c1ccccn1)C12CC3CC(CC(C3)C1)C2 | 10% | 29% | ? | 9% | 15µM* | ?
CC(C)(C)N=C1NN=C(c2ccc(Cl)cc2)CS1 | ? | 0.79µM* | ? | . | 2.7µM* | 0.63µM*
CCCn1c(N)c(C(=O)NS(=O)(=O)c2ccc(C)cc2)c(=O)n(C)c1=O | -16% | -13% | 10µM* | -45% | 2% | -7%
COC(=O)C1=C(C)NC(=O)/C1=C\c1cc(C)n(-c2ccccc2F)c1C | -5% | 11% | ? | 25µM* | 12µM* | 22%
Nc1c2c(nn1-c1ccccc1)CCC2 | -4% | 3% | ? | . | -1% | 2%
CCCN(c1ccccc1CC)S(=O)(=O)c1ccc2c(c1)CC(C)N2C(=O)C1CC1 (stereo not drawn) | . | . | . | . | -9% | .
CCOC(=O)Cc1c(C(=O)OCC)nnc2c(-c3ccccc3)c(C)nn12 | . | . | . | -2% | -18% | .
Cc1cc(NC(=O)c2oc3ccccc3c2C)ccc1-n1cnnn1 | -2% | 19% | 16% | -10% | 4.8µM* | 4%
Cc1cc(Cl)ccc1OCC(=O)Nc1nc(-c2cccnc2)cs1 | 14% | -3% | -3% | . | -2% | 9%
O=C(NNS(=O)(=O)c1cccc(Cl)c1)c1cc(-c2ccc(F)cc2)nc2ccccc12 | -3% | -2% | 0% | 0% | 19µM* | -6%
C/C(=N\NC(=O)c1c(Br)cnn1C)c1ccc(NC(=O)c2ccc(F)cc2)cc1 | 16µM* | 12% | ? | ? | 4% | 2%
C[C@H](NC(=O)N1CCn2c1nc1ccccc12)C(=O)NCc1ccc(F)cc1 | -2% | -2% | -1% | . | 1% | 0%
Oc1ccc(-c2nc3ccccc3s2)c(O)c1 | ? | 2.8µM* | ? | . | 6µM* | 4µM*
Cc1cccc(/C(N)=N/OC(=O)c2ccncc2)c1 | ? | 1.1µM* | ? | . | 8.5µM* | 4µM*
Cc1oc2ccc(NS(=O)(=O)c3cccc4cccnc34)cc2c1C(=O)OC(C)C | -3% | -8% | ? | -8% | 3% | -2%
Cc1ccc(SC[C@H](CC(C)C)N2CCN(CCc3ccccc3)CCC2=O)cc1 | 5% | 18% | 27% | . | 17µM* | 12%
OCl | . | . | . | -2% | . | .
Cn1cccc1C(=O)NC1CCCCCC1 | ? | ? | ? | . | 17µM* | 2.2µM*
COc1ccc2c(c1)[nH]c1c(=O)n(Cc3ccccn3)cnc12 | 26% | 15% | ? | 8% | ? | 4%
CCn1c(=S)[nH]c2sc3c(c2c1=O)CCCC3 | -4% | -3% | -5% | . | ? | -3%
CSCC[C@H](N)C(=O)N1CCC(C(=O)N[C@H](C)C(=O)Nc2ccc(C(C)C)cc2)CC1 | 0% | -3% | ? | . | 1% | -1%
O=S(=O)(c1c(F)cccc1F)C1CCN(S(=O)(=O)c2ccc3c(c2)OCCO3)CC1 | 0% | . | -17% | . | . | .
COc1ccc(/C=N/NC(=O)c2cccc(NC(=O)c3ccccc3Cl)c2)cc1 | 0% | -19% | ? | . | 5.4µM* | -2%
